PubChem BioAssay (NCATS)
Values joined by “and” are separate entries in the source; they are usually repeats but may differ in a detail not shown here. Identical values can stand only once. Records with an inconclusive call do not appear. A call without a number means that no potency is given here. Values without a mark were called inactive. Active and inactive are the calls of the source. Calls come from the whole dose curve; as a rule, active = well fitted curve in the direction sought with a large enough effect; inconclusive = small, poorly fitted or top-dose-only effect, or another doubt; inactive = no such curve, though single readings can be large; an effect the other way counts as inactive or inconclusive.

What was measured:
[1] = biological target: Cellular tumor antigen p53 (Homo sapiens) (UniProt P04637); assay: Primary qHTS for small molecule compounds that upregulate eGFP-tagged delta133p53alpha (in N-terminal) cells. (AID 2060322); conditions: NCI-H358 eGFP-delta133p53alpha fluorescence, 24 h; activation: hits give high values; note: nearly all actives have a fitted effect of over 75% in size; note: potency is the fitted concentration of half-maximal effect; for activation: series mostly up to about 56 µM
Procedure, shortened: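 NCI-H358 cells pre-induced 24 h with 10 ng/ml doxycycline to express N-terminal eGFP-delta133p53alpha, then dosed 24 h at 37C without doxycycline; fixed, Hoechst-stained, GFP intensity by laser scanning cytometry, normalized to DMSO (0%) and 57.5 uM 5-azacytidine (100%).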

[2] = biological target: Aldehyde dehydrogenase, mitochondrial (Homo sapiens) (UniProt P05091); assay: qHTS for Inhibitors of the Aldehyde Dehydrogenase Family (ALDH2) Primary screen (AID 2061308); note: nearly all actives have a fitted effect of over 55% in size
[3] = biological target: Retinaldehyde dehydrogenase 3 (Homo sapiens) (UniProt P47895); assay: qHTS for Inhibitors of the Aldehyde Dehydrogenase Family (ALDH1A3) Primary screen (AID 2061315)
[4] = BET inhibitor-based combinations targeting novel dependencies in MECOM-rearranged (r) AML: SET-2 cell line (AID 2202231); conditions: SET-2 AML cells viability, CellTiter-Glo luminescence, 48 h; viability: hits give low values, concentration not given here; note: nearly all actives have a fitted effect of over 35% in size; note: potency is the fitted concentration of half-maximal effect
Procedure, shortened: (§1)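 Here, 11-point titrations of each agent were applied to 500 seeded cells and incubated 48 hr; CellTiter-Glo signal, scaled against DMSO and empty wells, was integrated as AUC, then Z-scored within the individual line.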

[5] = BET inhibitor-based combinations targeting novel dependencies in MECOM-rearranged (r) AML: MV-4-11 cell line (AID 2202233); note: nearly all actives have a fitted effect of over 45% in size; note: potency is the fitted concentration of half-maximal effect
Procedure, shortened: (§2)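 Normalized to DMSO and empty-well controls, the luminescence data from CellTiter-Glo after 48 hr drug exposure were fitted across 11 concentrations. Reported metrics are area under the dose-response curve and its Z-transformed form.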

[6] = BET inhibitor-based combinations targeting novel dependencies in MECOM-rearranged (r) AML: HNT-34 cell line (AID 2202234); note: nearly all actives have a fitted effect of over 35% in size; note: potency is the fitted concentration of half-maximal effect
Procedure, shortened: as §2

[7] = BET inhibitor-based combinations targeting novel dependencies in MECOM-rearranged (r) AML: UCSD-AML1 cell line (AID 2202235); note: nearly all actives have a fitted effect of over 40% in size; note: potency is the fitted concentration of half-maximal effect
Procedure, shortened: as §2

[8] = BET inhibitor-based combinations targeting novel dependencies in MECOM-rearranged (r) AML: AML-191 cell line (AID 2202236; note: nearly all actives have a fitted effect of over 35% in size; note: potency is the fitted concentration of half-maximal effect)
Procedure, shortened: as §1

[9] = BET inhibitor-based combinations targeting novel dependencies in MECOM-rearranged (r) AML: AML-194 cell line (AID 2202237; note: nearly all actives have a fitted effect of over 40% in size; note: potency is the fitted concentration of half-maximal effect)
Procedure, shortened: as §1

[10] = BET inhibitor-based combinations targeting novel dependencies in MECOM-rearranged (r) AML: OCI-AML3 cell line (AID 2202232); conditions: Potency: OCI-AML3 viability; note: series mostly up to about 46 µM; nearly all actives have a fitted effect of over 35% in size
Procedure, shortened: as §1

Sequence of Cellular tumor antigen p53 (Homo sapiens) (P04637 whole entry, looked up): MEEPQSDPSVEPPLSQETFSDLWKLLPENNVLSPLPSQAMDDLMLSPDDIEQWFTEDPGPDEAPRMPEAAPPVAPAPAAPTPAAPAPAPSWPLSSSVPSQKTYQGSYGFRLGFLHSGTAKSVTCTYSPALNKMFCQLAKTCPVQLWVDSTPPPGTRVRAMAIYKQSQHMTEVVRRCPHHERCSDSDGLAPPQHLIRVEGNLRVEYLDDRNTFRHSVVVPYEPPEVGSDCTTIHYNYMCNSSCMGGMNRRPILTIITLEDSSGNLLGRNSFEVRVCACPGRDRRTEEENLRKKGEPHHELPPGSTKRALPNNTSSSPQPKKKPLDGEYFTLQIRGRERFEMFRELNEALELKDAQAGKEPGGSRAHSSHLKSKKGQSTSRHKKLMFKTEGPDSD

With N#Cc1ccc(C2CCCc3cncn32)cc1 (configuration not stated) the activation [1] was -5%, the Potency [2] was “inactive” and the Potency [3] was “inactive”. For the same molecule, the viability [4] was 109%, the Potency [5] was “inactive” and the Potency [6] was “inactive”. The Potency [7] was “inactive”, the Potency [8] was “inactive” and the Potency [9] was “inactive”.
With Cc1c(Cn2c(C)nc3c(C(=O)O)cc(N4CCOCC4)cc32)cccc1C(F)(F)F the activation [1] was -0.853% and -13.4%, the Potency [2] was “inactive” and the Potency [3] was “inactive”. For the same molecule, the viability [4] was 98.9%, the Potency [5] was 4.68 µM (active) and the Potency [6] was 5.9 µM (active). The Potency [8] was 4.68 µM (active) and the Potency [9] was “inactive”.
For NS(=O)(=O)c1cc(Cl)c(Cl)c(S(N)(=O)=O)c1, the activation [1] was -9.17% and 1%, the Potency [2] was “inactive” and the Potency [3] was “inactive”. The viability [4] was 115%, the Potency [5] was “inactive” and the Potency [6] was “inactive”. The Potency [7] was “inactive”, the Potency [8] was “inactive” and the Potency [9] was “inactive”.
In the case of CNc1nc(Nc2ccc(C(=O)N3CCOCC3)cc2OC)ncc1Cl, the activation [1] was -0.44% and -2.68%, the Potency [2] was “inactive” and the Potency [3] was “inactive”. The viability [4] was 93.5%, the Potency [10] was “inactive” and the Potency [8] was “inactive”. For the same molecule, the Potency [9] was “inactive”.
In the case of c1ccc(-c2oc3ncnc(NC[C@@H]4CCCO4)c3c2-c2ccccc2)cc1, the activation [1] was 5.12% and -14.3%, the Potency [2] was “inactive” and the Potency [3] was “inactive”. The viability [4] was 86.5%, the Potency [5] was “inactive” and the Potency [6] was “inactive”. For the same molecule, the Potency [7] was “inactive” and the Potency [9] was “inactive”.
In the case of Cc1c(C(=O)N2CCOc3ccc(-c4ccc(N)nc4)cc3C2)ccc(S(C)(=O)=O)c1F, the Potency [1] was 26.9 µM (active), the Potency [2] was “inactive” and the Potency [3] was “inactive”. For the same molecule, the Potency [4] was 13.2 µM (active), the Potency [5] was 6.61 µM (active) and the Potency [6] was 2.95 µM (active). The Potency [7] was 0.742 µM (active) and the Potency [8] was 1.86 µM (active).
In the case of CCCOc1ccc(CCc2nc3cc(-c4c(C)noc4C)ccc3n2CCN2CCOCC2)cc1, the activation [1] was -35.8%, the Potency [2] was “inactive” and the Potency [3] was “inactive”. For the same molecule, the Potency [4] was 20.9 µM (active), the Potency [5] was 18.6 µM (active) and the Potency [6] was 14.8 µM (active).
With Cc1[nH]c2ccc(F)cc2c1-c1nc2c3cccnc3c3ncccc3c2[nH]1 the activation [1] was -1%, the Potency [2] was “inactive” and the Potency [3] was “inactive”. For the same molecule, the Potency [4] was 2.7 µM (active), the Potency [5] was 0.605 µM (active) and the Potency [6] was 0.679 µM (active). For the same molecule, the Potency [7] was 0.679 µM (active), the Potency [8] was 0.539 µM (active) and the Potency [9] was 0.762 µM (active).
With COc1cc2c(cc1OC)CN(CCc1ccc(NC(=O)c3cc(OC)c(OC)cc3NC(=O)c3cnc4ccccc4c3)cc1)CC2 the activation [1] was 1.67%, the Potency [2] was “inactive” and the Potency [3] was “inactive”. For the same molecule, the viability [4] was 119%, the Potency [5] was “inactive” and the Potency [6] was “inactive”. For the same molecule, the Potency [7] was “inactive”, the Potency [8] was “inactive” and the Potency [9] was “inactive”.
For CC1c2ccccc2CN1NC(=O)c1ccc(Cl)c(S(N)(=O)=O)c1 (configuration not stated), the activation [1] was 6.69%, the Potency [2] was “inactive” and the Potency [3] was “inactive”. The viability [4] was 109%, the Potency [5] was “inactive” and the Potency [6] was “inactive”. For the same molecule, the Potency [7] was “inactive”, the Potency [8] was “inactive” and the Potency [9] was “inactive”.
For Cn1cnc(-c2cc3nccc(Oc4ccc(NC(=S)NC(=O)Cc5ccccc5)cc4F)c3s2)c1, the activation [1] was -7.76% and 19.6%, the Potency [2] was “inactive” and the Potency [3] was “inactive”. For the same molecule, the viability [4] was 78.9%, the Potency [5] was 0.105 µM (active) and the Potency [6] was 3.72 µM (active).
With Cc1nc(NC(=O)N2CCCC2C(N)=O)sc1-c1ccnc(C(C)(C)C(F)(F)F)c1 (configuration not stated) the activation [1] was -0.893%, the Potency [2] was “inactive” and the Potency [3] was “inactive”. The Potency [4] was 20.9 µM (active) and the Potency [5] was 16.6 µM (active).
For CCOc1cc(C(=O)Nc2ccc(Cl)c(-c3nc4ccccc4[nH]3)c2)cc(OCC)c1OCC, the activation [1] was 1.25% and 5.73%, the Potency [2] was “inactive” and the Potency [3] was “inactive”. For the same molecule, the Potency [4] was 18.6 µM (active), the Potency [5] was 16.6 µM (active) and the Potency [6] was 14.8 µM (active). The Potency [9] was “inactive”.
For COc1cc2nccc(Oc3ccc(NC(=O)NC4CC4)c(Cl)c3)c2cc1C(N)=O, the Potency [1] was 26.9 µM (active), the Potency [2] was “inactive” and the Potency [3] was “inactive”. For the same molecule, the Potency [4] was 18.6 µM (active), the Potency [5] was 2.09 µM (active) and the Potency [6] was 9.34 µM (active). The Potency [8] was 20.9 µM (active) and the Potency [9] was “inactive”.
For CC1(C)CNc2cc(NC(=O)c3cccnc3NCc3ccncc3)ccc21, the activation [1] was -11.7% and 7.64%, the Potency [2] was “inactive” and the Potency [3] was “inactive”. For the same molecule, the viability [4] was 63%, the Potency [10] was “inactive” and the Potency [9] was “inactive”.
For COc1cc(Nc2nc3ccccc3nc2NS(=O)(=O)c2ccc(NC(=O)c3ccc(C)c(OC)c3)cc2)cc(OC)c1, the activation [1] was -16.4% and -17%, the Potency [2] was “inactive” and the Potency [3] was “inactive”. For the same molecule, the viability [4] was 111%, the Potency [5] was “inactive” and the Potency [6] was “inactive”. For the same molecule, the Potency [7] was “inactive”.
With Cc1cnc(-c2cnc(NCCNc3ccc(C#N)cn3)nc2-c2ccc(Cl)cc2Cl)[nH]1 the activation [1] was 9%, the Potency [2] was “inactive” and the Potency [3] was “inactive”. For the same molecule, the Potency [4] was 14.8 µM (active), the Potency [10] was “inactive” and the Potency [7] was “inactive”. The Potency [9] was “inactive”.
With CN1CCN(c2ccc(-c3cccc(CN4CCOCC4)c3)cc2NC(=O)c2c[nH]c(=O)cc2C(F)(F)F)CC1 the activation [1] was -14.5%, the Potency [2] was “inactive” and the Potency [3] was “inactive”. The viability [4] was 120%, the Potency [5] was 12.9 µM (active) and the Potency [6] was “inactive”. The Potency [7] was “inactive”, the Potency [8] was “inactive” and the Potency [9] was “inactive”.
